Compound activity (PubChem)
MARV entry inh = qHTS for inhibitors of binding or entry into cells for Marburg Virus; Marburg virus pseudotyped entry inhibition, cell reporter; Potency, µM (titrated, usually from 37.8 µM), usual class: inhibitors; hit rate 1.8% among 300,000; AID 540276, 2011; calls by dose curve; tested in HEK293 cells
Lassa entry inh = qHTS for Inhibitors of binding or entry into cells for Lassa Virus; hit rate 1.2% among 300,000; Potency, µM (top dose mostly 37.9 µM), hits mostly inhibitors; AID 540256, 2011; Lassa virus pseudotype entry inhibition, cell reporter; calls by dose curve; tested in HEK293 cells; also: nearly all actives have a fitted effect of over 50% in size
HCV inhibitor = qHTS Assay for Inhibitors of Hepatitis C Virus (HCV); hit rate 3.4% among 340,000; Huh7.5.1 HCVcc-Cre infection, luciferase reporter, 44 h; Potency, µM (highest dose often 41.8 µM), hits mostly inhibitors; active = well fitted inhibition curve with a large enough effect; inconclusive = small, poorly fitted or top-dose-only effect, or another doubt; inactive = no such curve, though single readings can be large or run the other way
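Infectious HCVcc-Cre (~0.5 moi) was added to cells just after compound, with cells seeded 4 h earlier at 1,000 per well. Luciferase activity after 44 h culture reported infection; substrate was incubated 15 min at room temperature before reading.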
FMDV antiviral = High Throughput Screening for Foot and Mouth Disease Virus Antivirals. hit rate 1.2% among 410,000. FMDV antiviral cell-based qHTS. AID 1159524, 2015. Potency, µM (top dose mostly 57.9 µM), hits mostly inhibitors; calls by dose curve; tested in HEK293T cells; also: read-out not given here; nearly all actives have a fitted effect of over 45% in size
HCMV antiviral = qHTS Assay for inhibitors of the human cytomegalovirus (HCMV) | HFF cells, HCMV-luciferase reporter, 72 h; stronger effect = lower value | activity change, negative = inhibition, % at 57.5 µM | hit rate 4.5% among 410,000 | AID 1259415, 2018; in the data active = activity change below about -60%; inconclusive = no clear call, values can overlap the other calls; inactive = above about -39%
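Screen run at 2 compound doses on HFFs infected with reporter HCMV, MOI 1 PFU/cell. Luciferase activity from cell lysates at 72 h post infection gave inhibition relative to buffer-only and Salinomycin wells.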
Large screens that a line does not name were inactive. Most compounds without a hit are left out; they make up all but 7.9% or so of the library.

O=C(Nc1ccccc1C(=O)N1CCCCC1)c1nsc2ccccc12	none (no result: MARV entry inh, HCV inhibitor)
O=C(Nc1ccc2ccccc2c1)c1cn(-c2ccccc2)nc1-c1cccs1	MARV entry inh inconclusive, Lassa entry inh inconclusive, HCV inhibitor inconclusive, HCMV antiviral -60
COc1ccc(NC(=O)C2=C(C)Nc3ncnn3C2c2cccn2C)cc1 (stereo not given)	none (no result: MARV entry inh, HCV inhibitor)
O=S(=O)(c1ccc(Cl)cc1)N1CCN(Cc2ccncc2)CC1	none
CCc1sc(C(=O)NCCc2ccc(S(N)(=O)=O)cc2)cc1C	HCV inhibitor inconclusive
COc1ccc(NC(=O)C2=C(C)Nc3nc(CCCO)nn3C2c2ccc(O)cc2)cc1 (stereo not given)	Lassa entry inh inconclusive (no result: MARV entry inh, HCV inhibitor)
CCOc1ccc(NS(=O)(=O)c2ccc3[nH]cc(C(=O)N4CCCCCC4)c(=O)c3c2)cc1	none (no result: HCV inhibitor)
Cn1nc(C(=O)NCc2ccc(Cl)cc2)c2c1-c1ccccc1S(=O)(=O)C2	HCMV antiviral -82 (no result: MARV entry inh)
COc1ccc(C(=O)NCC2Cc3cc(C)cc(-c4nc5ccccc5s4)c3O2)c(OC)c1OC (stereo not given)	none (no result: MARV entry inh, Lassa entry inh, HCV inhibitor, HCMV antiviral)
Cc1cc2oc(C(=O)N(Cc3ccc(N(C)C)cc3)CC3CCCO3)c(C)c2cc1Cl (stereo not given)	Lassa entry inh inconclusive (no result: HCV inhibitor)
Cc1nnc(NC(=O)CSc2ccc([N+](=O)[O-])cn2)s1	none
COc1ccc(C(=O)C(CCC(CNC(C)(C)C)C(=O)c2ccc(OC)cc2)CNC(C)(C)C)cc1 (stereo not given)	MARV entry inh 2.1µM, Lassa entry inh 4µM, HCV inhibitor inconclusive, FMDV antiviral inconclusive, HCMV antiviral -98
CC1(C)C(=O)OC(c2cc(Br)ccc2O)C(C)(C)C1=O (stereo not given)	FMDV antiviral 35µM, HCMV antiviral inconclusive
COC(=O)c1cccc(NC(=O)c2onc3c2CCCC3)c1	MARV entry inh 9.2µM, Lassa entry inh inconclusive
COc1cccc(-c2cc(NC=O)c3ncc(-c4cccc(C(=O)N(C)C)c4)n3c2)c1	none (no result: MARV entry inh, Lassa entry inh, HCV inhibitor)
Nc1nc(N)c2cc(Sc3ccc4ccccc4c3)ccc2n1	HCV inhibitor 11µM, FMDV antiviral inconclusive, HCMV antiviral -84 (no result: MARV entry inh, Lassa entry inh)
CNc1oc(-c2ccc(F)cc2)nc1S(=O)(=O)c1ccccc1	HCMV antiviral inconclusive
O=C(O)CCC(=O)Nc1ccc(C(=O)OC2CCCCC2)cc1	none (no result: FMDV antiviral)
CCOC(=O)/C=C1/N(C)c2ccccc2C1(C)C	none
C=CCc1c(C)nc2nc(SCC(=O)Nc3cccc(Cl)c3)nn2c1C	FMDV antiviral inconclusive, HCMV antiviral inconclusive (no result: MARV entry inh, HCV inhibitor)
CN(C)c1ccc(NC(=O)c2cn(-c3ccccc3)nc2-c2cccs2)cc1	MARV entry inh inconclusive, HCV inhibitor inconclusive
COC(=O)N/N=C\c1cc2c(cc1Br)OCO2	none
OCC1CCCN(c2ncnc3scc(-c4ccccc4)c23)C1 (stereo not given)	HCMV antiviral -63 (no result: MARV entry inh, Lassa entry inh)
Cc1cc(Cl)n2c(nc3ccccc32)c1C#N	MARV entry inh 4.5µM, Lassa entry inh inconclusive, HCV inhibitor inconclusive, FMDV antiviral 7.9µM
O=C(O)c1ccc(CNCc2ccccc2Cl)s1	Lassa entry inh inconclusive (no result: HCV inhibitor)
CCCCNC(=O)C1c2cc(OC)c(OC)cc2C(=O)N(C)C1c1ccc(OC)cc1 (stereo not given)	HCMV antiviral -100
CCC(CO)Oc1cc(NC(=O)c2cccc([N+](=O)[O-])c2)c2ncn(C(C)C)c2c1 (stereo not given)	HCV inhibitor 2.8µM (no result: MARV entry inh, Lassa entry inh)
CCOC(=O)C1=C(C)N(c2ccccc2)C(=O)/C1=C\c1cccs1	HCV inhibitor inconclusive, FMDV antiviral inconclusive
Cc1cc(NC(=O)c2ccccc2F)cc(C)c1OCC(=O)N1CCOCC1	MARV entry inh inconclusive, HCMV antiviral -98
CCOc1ccc(N(CC(=O)NCC2CCCO2)C(=O)CCC(=O)Nc2nccs2)cc1 (stereo not given)	Lassa entry inh inconclusive, HCV inhibitor 22µM
O=C(NCCN1CCOCC1)c1cc(-c2ccc(F)cc2)nc2ccccc12	Lassa entry inh inconclusive
CCn1c(=O)c2c(nc3n2CCN3c2ccccc2)n(C)c1=O	MARV entry inh inconclusive, HCV inhibitor inconclusive, HCMV antiviral -75
CCCOc1ccccc1C(=O)Nc1nc2c(s1)CCCC2	MARV entry inh inconclusive, Lassa entry inh inconclusive, HCMV antiviral -64 (no result: HCV inhibitor)
COc1ccc2[nH]cc(CCNCc3cccnc3)c2c1	none (no result: MARV entry inh, Lassa entry inh)
